Only some compounds are listed: those with a hit (about 1.7% of all), similar ones and a draw of the others.
PTHR1 ag: PTHR1 (human) receptor agonism | Q03431 | HEK293 GP2 PTHR1 cells, GloSensor cAMP luminescence, 1 h | Potency, µM (series often up to 115 µM), most hits filed as activators | 410,000 tested, 0.075% active | AID 743266; further: nearly all actives have a fitted effect of over 55% in size
Target sequence (Q03431 whole entry, looked up): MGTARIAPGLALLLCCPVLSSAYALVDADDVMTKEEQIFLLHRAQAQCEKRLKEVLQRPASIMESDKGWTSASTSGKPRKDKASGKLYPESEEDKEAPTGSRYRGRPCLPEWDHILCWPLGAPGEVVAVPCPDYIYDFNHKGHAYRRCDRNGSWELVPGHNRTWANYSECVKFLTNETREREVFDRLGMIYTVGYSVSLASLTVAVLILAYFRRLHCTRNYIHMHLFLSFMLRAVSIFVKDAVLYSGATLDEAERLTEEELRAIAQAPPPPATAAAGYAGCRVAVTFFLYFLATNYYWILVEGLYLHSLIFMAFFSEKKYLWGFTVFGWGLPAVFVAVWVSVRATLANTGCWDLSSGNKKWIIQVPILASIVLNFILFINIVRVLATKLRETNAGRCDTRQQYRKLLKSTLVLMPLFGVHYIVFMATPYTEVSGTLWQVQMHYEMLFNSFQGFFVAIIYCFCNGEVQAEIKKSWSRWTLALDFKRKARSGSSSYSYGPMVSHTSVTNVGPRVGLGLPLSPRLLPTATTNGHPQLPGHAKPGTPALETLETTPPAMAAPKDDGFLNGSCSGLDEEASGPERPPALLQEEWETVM
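HEK-293-derived GP2 cells expressing PTHR1 and a GloSensor cAMP reporter, 3,000/well, plated overnight, given luciferin plus IBMX (each 0.5 mM as added) for 1 h at 37 °C, then compound for 1 h at 37 °C. Luminescence was read after 15 min at room temperature.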
GLP-1R agonist: GLP-1 receptor (human) agonism; 380,000 tested, 0.007% active; P43220; HEK293 GLP-1R CRE-luciferase, luminescence, 4-6 h; cells express a hypersensitive GLP-1R form; Potency, µM (highest dose often 45.6 µM), hits mostly activators
HEK293 tox: cytotoxicity counter-screen for GLP-1 receptor inverse agonists; 410,000 tested, 0.13% active; Potency, µM (doses to about 38.3 µM), actives largely listed as inhibitors; HEK293 cAMP-luciferase reporter cells, luminescence, 24 h;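 further: loss of luciferase light is scored as toxicity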
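Luminescence readout: signal drop marks cytotoxicity. Plated cells grew 12 h at 37 °C, 5% CO2, received 23 nL compound for 24 h, then got luciferase reagent, read after 12 min at RT.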
GLP1R inv ag: GLP-1 receptor (human) inverse agonism; P43220; Potency, µM (highest dose often 38.3 µM), actives largely listed as inhibitors; HEK293 GLP-1R CRE-luciferase, luminescence, 24 h; GLP-1R form is constitutively active; 410,000 tested, 1.6% active; AID 624417; further: nearly all actives have a fitted effect of over 55% in size
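Stable HEK293 clone (constitutively active GLP-1R + cAMP-response luciferase); 200 cells/uL plated, 12 h pre-culture, compound 24 hr, 37 deg C/5% CO2; detection reagent 12 min RT; luminescence.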
RGS4 inhibitor: inhibitors of human regulator of G protein signaling 4; P49798; Transcreener GDP fluorescence polarization, RGS4-accelerated GTP hydrolysis; Potency, µM (highest dose often 114 µM), usual class: inhibitors; 390,000 tested, 0.039% active; AID 504845; further: nearly all actives have a fitted effect of over 75% in size
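MLSMR compounds (23 nl, pin-transferred) preincubated 10 min at room temperature with a 500nM (2x) first reagent, then RGS4 at 900nM (2x) plus Transcreener GDP mix added; fluorescence polarization (620/688 nm) read before and after 90 min at 30 °C.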
A number is an active result; ! = a repeat was not active; [ ] = remark or other dose. The call rests on the fitted dose curve; in most records, active means well fitted curve in the direction sought with a large enough effect; inconclusive means small, poorly fitted or top-dose-only effect, or another doubt; inactive means no such curve, though single readings can be large; an effect the other way counts as inactive or inconclusive.

How did O=C(C[C@@H]1C/C=C\C[C@H](Cc2ccc(F)cc2)C(=O)OC[C@H]2CCCN2C1=O)N[C@H](CO)Cc1ccccc1 do in these assays?
PTHR1 ag: inactive; GLP-1R agonist: inactive; HEK293 tox: inactive; GLP1R inv ag: inactive; RGS4 inhibitor: inactive

How did Cc1ccc(S(=O)(=O)c2nnn(CC(=O)Nc3ccccc3C)c2N)cc1 do in these assays?
PTHR1 ag: inactive; GLP-1R agonist: inactive; HEK293 tox: inactive; GLP1R inv ag: inactive; RGS4 inhibitor: inactive

What do the screens show for `COc1ccc(CCC(=O)N2CCc3c([nH]c4ccccc34)C2c2ccc(F)cc2)cc1` (stereo not given)?
PTHR1 ag: inactive; HEK293 tox: inactive; GLP1R inv ag: 10µM; RGS4 inhibitor: inactive

Results for COc1ccc(-c2nc(-c3ccccc3)c(-c3cc([N+](=O)[O-])ccc3C)[nH]2)cc1OC ?
PTHR1 ag: inactive; GLP-1R agonist: inactive; HEK293 tox: inactive; GLP1R inv ag: 5.6µM; RGS4 inhibitor: inactive[11.4 µM]

What do the screens show for `Oc1ccccc1N1CCN(c2ncnc3scc(-c4ccccc4)c23)CC1`?
PTHR1 ag: inactive; GLP-1R agonist: inactive; HEK293 tox: inactive; GLP1R inv ag: 11.2µM; RGS4 inhibitor: inactive

How did Cc1ccc2cccc(Oc3ncnc4scc(-c5ccccc5)c34)c2n1 do in these assays?
PTHR1 ag: inactive; GLP-1R agonist: inactive; HEK293 tox: inactive; GLP1R inv ag: inconclusive; RGS4 inhibitor: inactive

How did Cc1ccc(CN2CCC(Oc3cccc(C(=O)N(C)CCN(C)C)c3)CC2)cc1C do in these assays?
PTHR1 ag: inactive; GLP-1R agonist: inactive; HEK293 tox: inconclusive; GLP1R inv ag: 4µM; RGS4 inhibitor: inactive

Results for CC1CCN(c2ccc(-c3cccc(NC(=O)C(F)(F)F)c3)nn2)CC1 ?
PTHR1 ag: inactive; GLP-1R agonist: inactive; HEK293 tox: inactive; GLP1R inv ag: 1µM; RGS4 inhibitor: inactive

How did CCCCCCCN1C2=NCCCN2c2ccccc21 do in these assays?
PTHR1 ag: inactive; GLP-1R agonist: inactive; HEK293 tox: inactive; GLP1R inv ag: 10µM; RGS4 inhibitor: inactive

How did O=C(COC(=O)CCNS(=O)(=O)c1ccccc1F)Nc1nnc(-c2ccccc2)o1 do in these assays?
PTHR1 ag: inactive; GLP-1R agonist: inactive; HEK293 tox: inactive; GLP1R inv ag: inactive; RGS4 inhibitor: inconclusive

Results for Cc1nn2cc(-c3ccc(-c4ccccc4)cc3)nc2s1 ?
PTHR1 ag: inactive; GLP-1R agonist: inactive; HEK293 tox: inactive; GLP1R inv ag: inactive; RGS4 inhibitor: inactive

What do the screens show for `CN(C)CCCNc1cc(-c2ccccc2)nc2cc(-c3cccc(F)c3)nn12`?
PTHR1 ag: inactive; GLP-1R agonist: inactive; HEK293 tox: inconclusive; GLP1R inv ag: 3.5µM; RGS4 inhibitor: inactive

What do the screens show for `CCCCn1c(=O)c2oc3ccccc3c2n(Cc2ccc(OC)cc2)c1=O`?
PTHR1 ag: inactive; HEK293 tox: inactive; GLP1R inv ag: inactive; RGS4 inhibitor: inactive

Results for N#CN=c1snc(-c2ccccc2Cl)n1-c1ccc(F)cc1 ?
RGS4 inhibitor: inactive

How did COc1ccc(OC)c(S(=O)(=O)N2CCN(c3ccccc3)CC2)c1 do in these assays?
PTHR1 ag: inactive; GLP-1R agonist: inactive; HEK293 tox: inactive; GLP1R inv ag: inactive; RGS4 inhibitor: inactive

Results for Cc1ccc(/C=C/c2nc3ccccc3c(=O)[nH]2)cc1 ?
PTHR1 ag: inactive; GLP-1R agonist: inactive; HEK293 tox: inactive; GLP1R inv ag: inconclusive; RGS4 inhibitor: inactive

What do the screens show for `CN(Cc1ccccc1)C(=O)C1CCN(Cc2cc3ccccc3n2Cc2ccccc2)CC1`?
PTHR1 ag: inactive; HEK293 tox: inactive; GLP1R inv ag: 10µM; RGS4 inhibitor: inactive

What do the screens show for `O=C(CC1CC2CCC1C2)OCC(=O)c1c[nH]c2ccccc12` (stereo not given)?
PTHR1 ag: inactive; GLP-1R agonist: inactive; HEK293 tox: inactive; GLP1R inv ag: 10µM; RGS4 inhibitor: inactive

What do the screens show for `Nc1ncnc2c1ncn2[C@@H]1O[C@H](COP(=O)(O)O)[C@@H](O)[C@H]1O`?
PTHR1 ag: inactive; GLP-1R agonist: inactive; HEK293 tox: inactive; GLP1R inv ag: inactive; RGS4 inhibitor: inconclusive

What do the screens show for `CN(C)c1ccc(CNC(=O)CCc2ccc(S(=O)(=O)N3CCCCCC3)cc2)cc1`?
PTHR1 ag: inactive; GLP-1R agonist: inactive; HEK293 tox: inactive; GLP1R inv ag: 11µM; RGS4 inhibitor: inactive

What do the screens show for `CCOc1ccc(CNC(=O)C2Cc3cc(S(=O)(=O)N4CCCCCC4)ccc3N2C(C)=O)cc1` (stereo not given)?
PTHR1 ag: inactive; GLP-1R agonist: inactive; HEK293 tox: inactive; GLP1R inv ag: inactive; RGS4 inhibitor: inactive

Results for CCOc1cccc(C(=O)Nc2ccc(S(=O)(=O)N(Cc3ccccc3)c3ccccc3)cc2)c1 ?
PTHR1 ag: inactive; HEK293 tox: inactive; GLP1R inv ag: 3.2µM; RGS4 inhibitor: inactive

What do the screens show for `CCS(=O)(=O)N1Cc2ccccc2CC1C(=O)Nc1ccc(F)c(F)c1` (stereo not given)?
PTHR1 ag: inactive; GLP-1R agonist: inactive; HEK293 tox: inactive; GLP1R inv ag: inactive; RGS4 inhibitor: inactive

What do the screens show for `O=C(c1ccccc1)c1ccc(N2CCN(C(=O)c3cccc(F)c3F)CC2)c(F)c1`?
PTHR1 ag: inactive; GLP-1R agonist: inactive; HEK293 tox: inactive; GLP1R inv ag: 10µM; RGS4 inhibitor: inactive

Results for Cc1cc(C)cc(N2CCn3c2nc2c3c(=O)n(C/C=C/c3ccccc3)c(=O)n2C)c1 ?
PTHR1 ag: inactive; HEK293 tox: inactive; GLP1R inv ag: inactive; RGS4 inhibitor: inactive

Results for Cc1ccc(CNC(=O)C(=O)NCC(c2cccs2)S(=O)(=O)c2ccc(C)cc2)cc1 (stereo not given) ?
PTHR1 ag: inconclusive; HEK293 tox: inactive; GLP1R inv ag: inactive; RGS4 inhibitor: inactive

Results for Cc1ccc(CCNC(=O)c2nnc(CS(=O)(=O)c3ccccc3)o2)cc1 ?
PTHR1 ag: inactive; GLP-1R agonist: inactive; HEK293 tox: inactive; GLP1R inv ag: inactive; RGS4 inhibitor: inactive

Results for COc1ccc(CN2C(=O)C(CC(=O)NCCCCc3ccccc3)CC(C(=O)N(C(C)C)C(C)C)=C2C)cc1 (stereo not given) ?
PTHR1 ag: inactive; GLP-1R agonist: inactive; HEK293 tox: inactive; GLP1R inv ag: 11µM

What do the screens show for `CSCCC(NC(=O)[C@H](Cc1c[nH]c2ccccc12)NC(=O)CNC(=O)[C@H](CCSC)NC(=O)[C@H](Cc1ccc(OS(=O)(=O)O)cc1)NC(=O)[C@@H](N)CC(=O)O)C(=O)N[C@@H](CC(=O)O)C(=O)N[C@@H](Cc1ccccc1)C(N)=O` (stereo not given in full)?
GLP-1R agonist: inactive

What do the screens show for `CCNC(=O)NCc1cccc(Cl)c1`?
GLP-1R agonist: inactive

Results for Cc1c(C(=O)NNc2c(Cl)cccc2Cl)n(C)oc1=O ?
PTHR1 ag: inactive; GLP-1R agonist: inactive; HEK293 tox: inactive; GLP1R inv ag: 3.5µM; RGS4 inhibitor: inactive

Screens from PubChem BioAssay.
